Screening data from PubChem.
HT1080 IDH1KD tx: toxicity to HT-1080 IDH1 knockdown cells (counter line); AID 686971; actives 2% (n = 360,000); Potency, µM (highest dose often 46.1 µM), for inactives: top-dose activity, negative = toxicity, usual class: cytotoxic; HT-1080 IDH1 knockdown viability, ATP luminescence, 48 h;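 also: 0% = DMSO wells and -100% = cell-free medium wells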
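HT-1080-IDH1KD cells (IDH1 knocked down), 750/well in RPMI with 5% FBS, treated with compound 48 h at 37 degrees C. Viability by CellTiter-Glo luminescence, normalised to DMSO and no-cell wells; concentration-response curves classed.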
KB-V1 cytotox: kills drug-selected multidrug resistant KB-V1 cells; actives 3.4% (n = 400,000); KB-V1 MDR cells viability, CellTiter-Glo, 72 h; Potency, µM (titrated, usually from 46.1 µM), hits mostly cytotoxic; also: % is scaled to controls: 0 for no effect and ±100 for the full control effect; nearly all actives have a fitted effect of over 60% in size
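KB-V1 cells (P-gp-expressing MDR subline of KB-3-1) in phenol-red-free DMEM with 10% FBS were exposed to library compounds over a concentration series for 72 h at 37 degrees C. Viability read by CellTiter-Glo luminescence; concentration-effect curves fitted after normalization.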
HT1080-NT tox: kills 2HG-producing HT-1080-NT fibrosarcoma cells | actives 1.6% (n = 360,000) | Potency, µM (titrated, usually from 46.1 µM), for inactives: at the highest dose activity, negative = less viability, most hits filed as cytotoxic | HT-1080-NT fibrosarcoma viability, CellTiter-Glo ATP luminescence, 48 h;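 also: NT is the 2HG producing partner of a matched IDH1 knockdown line; 0% = DMSO-treated cells and -100% = media-only wells without cells; nearly all actives have a fitted effect of over 55% in size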
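Fibrosarcoma NT cells, 750 per well in 5% FBS RPMI, were exposed to compound for 48 hours. Viability: CellTiter-Glo luminescence.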
S2 tox: cell viability loss in ATXN counter-screen; S2 cells (HEK-293 line with an ATXN2-luciferase reporter) viability, CellTiter-Fluor protease fluorescence, 24 h; Potency, µM (series often up to 56.7 µM), actives largely listed as cytotoxic; actives 0.49% (n = 400,000); AID 651635; also: nearly all actives have a fitted effect of over 40% in size
KB-3-1 cytotox: kills parental KB-3-1 adenocarcinoma cells | Potency, µM (titrated, usually from 46.1 µM), actives largely listed as cytotoxic | actives 1.4% (n = 400,000) | KB-3-1 viability, CellTiter-Glo ATP luminescence, 72 h | AID 1347075; also: % is scaled to controls: 0 for no effect and ±100 for the full control effect; nearly all actives have a fitted effect of over 60% in size
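Screening of KB-3-1 cells (DMEM, 10% FBS, phenol-red free) ran from lowest to highest compound concentration; after 72 h at 37 °C viability was read luminescently and curves fitted.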
ATXN2 expr inh: reduces ATXN2 reporter expression in HEK-293 cells. HEK-293 ATXN2-luciferase reporter, luminescence, 24 h. Potency, µM (top dose mostly 57 µM), inactives show at the top dose activity change, negative = inhibition, usual class: inhibitors. actives 0.72% (n = 360,000); also: % is scaled to controls: 0 for no effect and ±100 for the full control effect; nearly all actives have a fitted effect of over 55% in size
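qHTS (up to 57 uM final) was run with 24 h compound exposure of reporter cells at 37 °C. Each well was multiplexed: SteadyGlo luminescence measured ATXN2-luciferase expression after a fluorogenic Gly-Phe-AFC viability readout (25 uM final).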
Starred values were filed as active, the others as inactive; i = inactive; ? = inconclusive; . = not tested or not shown. Compounds with a hit are over-represented: about 6.2% of the library has one in this group of screens. Calls follow the shape of the dose curve; as a rule, active = well fitted curve in the direction sought with a large enough effect; inconclusive = small, poorly fitted or top-dose-only effect, or another doubt; inactive = no such curve, though single readings can be large; an effect the other way counts as inactive or inconclusive. Potency is read from the fitted curve at half-maximal effect.

SMILES | HT1080 IDH1KD tx | KB-V1 cytotox | HT1080-NT tox | S2 tox | KB-3-1 cytotox | ATXN2 expr inh
O=c1c2c(nc3c(-c4ccccc4)c[nH]n13)CCC2 | ? | ? | 11.2µM* | i | ? | -19.9%
O=C1c2cccc3cccc(c23)C(=O)C1(O)O | 18.4µM* | i | ? | . | i | ?
CC1(C)CC(C(=O)Nc2ccccc2)C(=O)O1 (stereo unspecified) | 5.7% | i | 22.0% | i | i | 10.4%
COc1ccc(F)c(CN2CCCC(CNS(=O)(=O)c3cccc4cccnc34)C2)c1 (stereo unspecified) | -1.8% | i | -11.9% | i | i | 2.7%
CC(C)n1ncc2c(C(=O)Nc3ccc(S(C)(=O)=O)cc3)cc(C3CC3)nc21 | 0.7% | i | -12.6% | i | i | .
CN(C(=O)COC(=O)COc1ccc2ccccc2c1)c1ccccc1 | 1.2% | i | 2.6% | i | i | .
COc1ccccc1CN(Cc1ccco1)c1cnc(S(C)(=O)=O)nc1C(=O)Nc1ccccc1Cl | . | ? | . | i | i | 6.3%
COc1cc(CN2CCN(S(=O)(=O)c3ccccc3)CC2)cc(OC)c1OC | -1.3% | i | 0.4% | ? | i | .
O=C1Nc2ccc(Br)cc2C12NNc1ccccc1O2 (stereo unspecified) | ? | i | -27.5% | 25.1µM* | ? | ?
Cc1c(Cl)cccc1NC(=O)Nc1cnccn1 | -1.5% | ? | 2.4% | i | 16.4µM* | 9.2%
CCOc1ccc(NC(=O)CN2CCN(c3ccccc3C)CC2)cc1S(=O)(=O)N1CCCC1 | -1.9% | 4.11µM* | -1.6% | i | i | -11.2%
COc1cc2c(cc1OC)C(C)N(C(=O)c1ccc(Cl)c(S(=O)(=O)N3CCCCC3)c1)CC2 (stereo unspecified) | -18.5% | i | -23.3% | ? | 11.6µM* | -30.3%
COc1ccc(C)cc1NC(=O)c1sc2nc(C)nc(N3CCOCC3)c2c1C | 6.2% | i | -1.4% | i | i | -11.5%
S=c1nc[nH]c2c1cnn2-c1ccccc1 | 0.4% | 8.2µM* | 16.7% | ? | ? | .
CCc1cc(C(=O)NCc2c(C)ncc3c2CCN(C(=O)C2=CCCC2)C3)no1 | . | . | . | i | . | .
COc1cccc2cc(C(=O)NCCc3c(C)[nH]c4ccc(F)cc34)c(=O)oc12 | . | i | . | i | i | -2.7%
COc1cc(OC)cc(-c2nnc(SCC(=O)N(C(C)C)C(C)C)o2)c1 | -1.0% | i | 3.7% | i | i | 1.8%
Cc1[nH]cnc1-c1ccc(Cl)cc1 | . | . | . | i | . | 15.8%
COc1cccc(N/C(SCc2ccccc2Cl)=C(/C#N)C(=O)NCc2cccs2)c1 | 10.9% | 14.6µM* | 5.4% | i | i | -14.4%
Cc1cc(N/N=C/c2cccc(Br)c2)nc2ccccc12 | -0.3% | 20.6µM* | -0.5% | i | i | 49.9%
O=C(Nc1ccc(Cl)cn1)c1cnn2c1NC(=C1CC1)C=C2C(F)F | . | i | . | . | i | .
Cc1ccsc1/C=N/Nc1nc2ccccc2s1 | -26.3% | i | ? | i | i | 129.6%
Cc1ccccc1CSc1nnc(-c2cccs2)n1Cc1ccco1 | -0.5% | 5.8µM* | -0.4% | i | i | -10.9%
CCC(C)NC(=O)C1c2ccccc2C(=O)N1Cc1cc(OC)ccc1OC (stereo unspecified) | 11.4% | 7.31µM* | 9.2% | i | i | 3.5%
CN(Cc1ccccc1)c1nc(N)nc(Cl)c1C=O | 18.4µM* | i | ? | ? | i | ?
CCOC(=O)c1cnn(-c2nc(OC)cc(OC)n2)c1C(F)(F)F | 4.5% | ? | 2.9% | i | i | 2.5%
